The values that follow come from PubChem BioAssay.

For orientation: inhibition means the relative decrease from the control value, in per cent.

“And” between values parts separate entries of the source, which are not always exact repeats. Equal entries are not always repeated. The source made the active and inactive calls. Cut-off read from the data, not from the text of the source, unless noted: active = inhibition above about 80%; inactive = the rest.

The target of experiment [1] is NAD(+) hydrolase SARM1 (Homo sapiens) (UniProt Q6SZW1). Kind of experiment: blocking NAD cleavage by SARM1 SAM-TIR – cell lysate, NAD-Glo luminescence (AID 1508614;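 active = compound whose remaining NAD level is above about 45 nM, limit read from the data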;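 note: higher remaining NAD means stronger inhibition of SARM1 NADase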). The following applies: SAM-TIR HEK293T lysate NADase, at 1 µM, stronger effect = higher value.
Experiment [2] is described as follows: galactose survival enhancers in mitochondrial complex I cybrids – cell-based, galactose medium, ATP luminescence, primary screen (AID 1645843;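 active = z-score of at least 1.8 in each of two replicates, scored against plate mean and spread of sample wells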;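 note: positive z means more ATP and so rescue of galactose-driven cybrid death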). The following applies: complex I mutant cybrid cells, 72 h, stronger effect = higher value.
Another experiment has as its system F380Y. Kind of experiment: BK channel mutant inhibitors and activators – cell-based, U2OS BacMam, thallium flux, beta subunits, selectivity assay, profiling panel (AID 1259406;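 active = thallium flux through the channel raised or lowered by more than 3 SD from vehicle-only wells, actives on both sides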;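 note: initial slope of Thallos dye fluorescence rise after thallium is added; log ratio against the mean of 0.3% DMSO vehicle wells on the same plate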). The following applies: U2OS BacMam BK variants, at 30 µM.
The test system of a further experiment is F380Y/beta1. The experiment is described as above. The following applies: U2OS BacMam BK variants, at 30 µM.
Experiment [3] addresses Mitogen-activated protein kinase 7 (Homo sapiens) (UniProt Q13164). Kind of experiment: Gal4-ERK5 driven luciferase induction – cell-based, HTS, primary screen (AID 1508626;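 active = luciferase signal above three times the same-plate solvent-only control wells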;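 note: luciferase driven by Gal4-ERK5 fusion binding five Gal4 sites before minimal TATA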). Conditions: HeLa Gal4-ERK5 transactivation, 18 h, at 5 µM, stronger effect = higher value.
Experiment [4] can be described thus: growth inhibition, single agent or in combination, cell-based, chromothripsis tumors, cisplatin or BGB combos (AID 1671449).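 Note: cells exposed for 96 hours; 0% = vehicle DMSO and 100% = killing by high DMSO.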 The following applies: LFS_MB_P medulloblastoma cells.
A short description of experiment [5]: growth inhibition, single agent and combos, cell-based, chromothripsis tumors, cisplatin or BGB combos (AID 1671450).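 Note: cells exposed to compound for four days; 0% = vehicle DMSO and 100% = cell killing by high DMSO.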 Conditions: HDN33 neuroblastoma cells, stronger effect = higher value.
Experiment [6] can be described thus: growth inhibition, single agents and combos, ICB984, cell-based, cisplatin or BGB combos, synergistic combos for chromothripsis tumors (AID 1671451; call rule not given here;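 note: cells exposed for 96 hours before readout; 0% = vehicle DMSO and 100% = killing by high DMSO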). Conditions: ICB984 medulloblastoma cells, drug combinations, stronger effect = higher value.
The nature of experiment [7]: growth inhibition, single agents and combos, LFS_MB_1R, cell-based, cisplatin or BGB combos, synergistic combos for chromothripsis tumors (AID 1671452).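 Note: cells exposed for 96 hours before readout.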 The following applies: LFS_MB_1R medulloblastoma cells, stronger effect = higher value.
Experiment [8] in a line: growth inhibition, single agents and combos, HTB85, cell-based, BGB or cisplatin IC20 combos, synergistic combos for chromothripsis tumors (AID 1671453).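 Note: cells exposed for 96 hours before readout; 0% = vehicle DMSO and 100% = high DMSO killing control.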 The following applies: HTB85 osteosarcoma cells, drug combinations, stronger effect = higher value.
A short description of experiment [9]: growth inhibition, single agents and combos, CRL2098, cell-based, BGB or cisplatin IC20 combos, synergistic combos for chromothripsis tumors (AID 1671454).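 Note: cells exposed for 96 h before readout; 0% = vehicle DMSO and 100% = killing by high DMSO.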 The following applies: CRL2098 osteosarcoma cells, drug combinations, stronger effect = higher value.
Experiment [10] is described as follows: growth inhibition, single agents and combos, HD-MB03, cell-based, BGB or cisplatin IC20 combos, synergistic combos for chromothripsis tumors (AID 1671455; in the data active = inhibition above about 83%;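 note: 0% = vehicle DMSO and 100% = high DMSO as cytotoxic control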). Conditions: HD-MB03 medulloblastoma cells, stronger effect = higher value.
The nature of experiment [11]: growth inhibition, single agents and combos, UWB1.289, cell-based, BGB or cisplatin combos, synergistic combos for chromothripsis tumors (AID 1671456).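 Note: cells exposed to compound for four days; 0% = vehicle DMSO and 100% = killing by high DMSO.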 The following applies: UWB1.289 ovarian carcinoma cells, stronger effect = higher value.
The nature of experiment [12]: growth inhibition, single agents and combos, LFS_MB_2R, cell-based, cisplatin combos, synergistic combos for chromothripsis tumors (AID 1671457).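 Note: cells exposed to compound for four days before readout.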 Conditions: LFS_MB_2R medulloblastoma cells, stronger effect = higher value.
The nature of experiment [13]: growth inhibition, MDA-MB-436, cell-based, BGB or cisplatin combos, synergistic combos for chromothripsis tumors (AID 1671458; call rule not given here;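 note: cells exposed for 96 hours; 0% = vehicle DMSO and 100% = killing by high DMSO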). Conditions: MDA-MB-436 breast carcinoma growth inhibition, drug combinations, stronger effect = higher value.
The nature of experiment [14]: UWB1.289_BRCA1 ovarian cancer growth, cell-based, BGB or cisplatin combinations (AID 1671459). The following applies: UWB1.289 BRCA1 ovarian carcinoma, drug combinations, stronger effect = higher value.
The nature of experiment [15]: drug combination toxicity in non-malignant astrocytes – cell-based, BGB or cisplatin IC20 combos, cytotoxicity control for chromothriptic childhood tumor combination screen (AID 1671460).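 Note: cells exposed to compounds for 96 hours before viability readout; 0% = vehicle and 100% = killing control.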 Conditions: Human astrocytes, viability inhibition, drug combinations, at 0.5 µM, stronger effect = higher value.
A short description of experiment [16]: BT084 cell growth, single and combined drugs, ICGC_MB145, cisplatin and BGB IC40 combos (AID 1671461).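 Note: cells exposed to drugs for 96 hours; 0% = vehicle DMSO and 100% = high DMSO full killing control.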 Conditions: BT084 medulloblastoma cells, drug combinations, stronger effect = higher value.
Experiment [17] can be described thus: RCMB18 cell growth, single agent and combined, cisplatin and BGB IC40 combos (AID 1671462).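 Note: cells exposed to compound for four days.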 The following applies: RCMB18 medulloblastoma cells, stronger effect = higher value.
The nature of experiment [18]: CRL1545 cell growth, single agent and combined, cisplatin and BGB IC20 combos (AID 1671464).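 Note: cells exposed to compound for 96 hours before readout; 0% = vehicle DMSO and 100% = high DMSO killing control.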 Conditions: CRL1545 osteosarcoma cells, stronger effect = higher value.
Setting [19] is: measured here: combination with BGB IC40, at 0.05 µM.
Setting [20] is: measured here: with BGB IC20 combination, at 0.5 µM.
The mark [21] stands for this setting: measured here: with cisplatin IC20 combination, at 0.5 µM.
Where [22] appears, read: measured here: combination with cisplatin, at 0.5 µM.
[23] abbreviates: measured here: combination with cisplatin, at 5 µM.

Sequence of Mitogen-activated protein kinase 7 (Homo sapiens) (Q13164 whole entry, looked up, the tested form may be a part): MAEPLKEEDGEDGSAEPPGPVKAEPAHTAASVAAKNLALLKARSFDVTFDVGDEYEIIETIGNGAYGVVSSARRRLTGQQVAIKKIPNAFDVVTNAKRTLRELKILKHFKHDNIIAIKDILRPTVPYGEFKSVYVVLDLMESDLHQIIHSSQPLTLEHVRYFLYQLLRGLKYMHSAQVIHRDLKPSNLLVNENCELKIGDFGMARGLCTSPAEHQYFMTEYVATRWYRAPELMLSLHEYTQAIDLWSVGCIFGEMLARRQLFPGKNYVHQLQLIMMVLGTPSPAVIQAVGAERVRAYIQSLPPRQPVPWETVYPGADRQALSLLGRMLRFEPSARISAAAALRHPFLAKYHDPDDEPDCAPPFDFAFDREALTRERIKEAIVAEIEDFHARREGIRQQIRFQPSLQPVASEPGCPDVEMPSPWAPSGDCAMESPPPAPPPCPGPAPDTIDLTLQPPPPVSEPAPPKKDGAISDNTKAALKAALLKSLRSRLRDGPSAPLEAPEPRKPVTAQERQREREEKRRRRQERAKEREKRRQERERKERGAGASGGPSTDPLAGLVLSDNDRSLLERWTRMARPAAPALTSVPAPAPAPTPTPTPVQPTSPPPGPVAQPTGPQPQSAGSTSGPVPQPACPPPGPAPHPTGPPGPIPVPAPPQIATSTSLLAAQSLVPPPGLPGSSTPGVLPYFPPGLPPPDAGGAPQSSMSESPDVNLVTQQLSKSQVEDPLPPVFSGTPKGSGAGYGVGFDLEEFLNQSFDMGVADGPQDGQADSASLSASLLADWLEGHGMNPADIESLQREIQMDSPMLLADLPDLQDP
Sequence of NAD(+) hydrolase SARM1 (Homo sapiens) (Q6SZW1 whole entry, looked up): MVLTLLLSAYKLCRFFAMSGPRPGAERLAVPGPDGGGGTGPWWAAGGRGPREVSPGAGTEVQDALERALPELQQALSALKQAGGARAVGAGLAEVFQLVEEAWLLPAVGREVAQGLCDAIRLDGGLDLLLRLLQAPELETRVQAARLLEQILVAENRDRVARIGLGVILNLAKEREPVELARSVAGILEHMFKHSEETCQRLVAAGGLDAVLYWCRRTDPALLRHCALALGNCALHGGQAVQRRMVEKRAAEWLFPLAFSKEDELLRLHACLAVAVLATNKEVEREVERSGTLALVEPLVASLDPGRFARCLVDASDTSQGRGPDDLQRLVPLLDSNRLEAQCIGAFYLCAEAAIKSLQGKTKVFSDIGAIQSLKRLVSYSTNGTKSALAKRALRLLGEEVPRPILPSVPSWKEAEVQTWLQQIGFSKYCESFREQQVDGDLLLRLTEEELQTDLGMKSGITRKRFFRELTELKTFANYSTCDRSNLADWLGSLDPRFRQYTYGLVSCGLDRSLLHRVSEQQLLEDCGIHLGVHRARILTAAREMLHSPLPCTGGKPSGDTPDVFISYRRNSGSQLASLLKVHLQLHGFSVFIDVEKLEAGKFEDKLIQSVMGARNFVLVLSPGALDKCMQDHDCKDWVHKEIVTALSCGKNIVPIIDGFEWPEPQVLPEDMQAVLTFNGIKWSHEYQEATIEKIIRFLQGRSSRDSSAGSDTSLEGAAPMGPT

Take `C[C@H](NC(CCc1ccccc1)C(=O)O)C(=O)N1CCC[C@H]1C(=O)O` (stereo partly specified): the remaining NAD in experiment [1] was 10 nM (inactive). The z-score in [2] is 0.7 (inactive) and 0.605 (inactive). In addition, the figures for the log fold change Tl+ flux in the experiment with F380Y and with F380Y/beta1 were 0.0291 (inactive) and 0.00867 (inactive), respectively.
With `COc1cc(C(=O)NS(=O)(=O)c2ccccc2C)ccc1Cc1cn(C)c2ccc(NC(=O)OC3CCCC3)cc12`, the z-score in experiment [2] is 1.64 (inactive) and 1.23 (inactive). Also, the log fold change Tl+ flux with F380Y is 0.278 (active); in the experiment on F380Y/beta1, 0.461 (active).
With `CN(CCCN1c2ccccc2CCc2ccccc21)CC(=O)c1ccc(Cl)cc1`, in experiment [2], the z-score is -1.82 (inactive) and -0.185 (inactive). The log fold change Tl+ flux with F380Y is -0.0806 (inactive); in the experiment with F380Y/beta1, -0.0237 (inactive).
For `NC(=O)OCC(COC(N)=O)c1ccccc1`, the luciferase signal in experiment [3] is 112 AU (inactive). Besides, in experiment [2], the z-score was 0.13 (inactive) and 0.59 (inactive) and 0.445 (inactive). Further, the log fold change Tl+ flux in the experiment with F380Y was -0.103 (inactive); with F380Y/beta1, -0.0115 (inactive).
As to `Cc1nc2ccc(CN(C)c3ccc(C(=O)N[C@@H](CCC(=O)O)C(=O)O)s3)cc2c(=O)[nH]1`, the inhibition in [4] (at 0.5 µM, stronger effect = higher value) was -8.68% (inactive); in [4] (measured here: combination with BGB IC20, at 0.005 µM) it was -6.5%; in experiment [4] (measured here: combination with BGB IC40, at 0.005 µM), -33.6%; in [4] (setting [19]), 2.07%; in experiment [4] (measured here: combination with cisplatin, at 0.5 µM, stronger effect = higher value), -25.4%; in [4] (measured here: combination with cisplatin, at 5 µM, stronger effect = higher value) it was -36.4%. For the same compound, the inhibition is 77.1% in experiment [5] (BGB combo, at 5 µM); 77.4% (inactive) in experiment [5] (at 0.5 µM); 75.6% in experiment [5] (cisplatin combo, at 5 µM); 75.7% in experiment [5] (setting [20]); 73.8% in [5] (setting [21]); 82.5% in [5] (single agent, at 5 µM). The inhibition in [6] (BGB IC20 combo, at 0.005 µM) is -19.7%; in experiment [6] (BGB IC40 combo, at 0.005 µM), -58.4%; in experiment [6] (BGB IC40 combo, at 0.05 µM) it was -47.3%; in experiment [6] (at 0.5 µM), -21.4% (inactive); in [6] (cisplatin combo, at 0.05 µM), -53.1%; in [6] (cisplatin combo, at 0.5 µM), -23.4%. Moreover, the inhibition was -41.1% in experiment [6] (cisplatin combo, at 5 µM); -8.4% in experiment [6] (measured here: 5 uM single agent, at 5 µM); -22.3% (inactive) in experiment [7] (at 0.5 µM); -24.2% in [7] (setting [19]); -26.4% in experiment [7] (setting [22]); -6.83% in experiment [7] (setting [23]). The inhibition was -11% (inactive) in experiment [8] (at 0.5 µM); -19.6% in [8] (measured here: with BGB IC20, at 0.5 µM); -9.72% in experiment [8] (measured here: with BGB IC20, at 5 µM); -17.6% in experiment [8] (measured here: with cisplatin IC20, at 0.5 µM); 2.95% in experiment [8] (measured here: with cisplatin IC20, at 5 µM); 10.6% in [8] (single agent, at 5 µM). The inhibition is 54.5% (inactive) in experiment [9] (at 0.5 µM); 35.1% in experiment [9] (measured here: combination with BGB at IC20, at 0.5 µM); 62.3% in experiment [9] (measured here: combination with cisplatin at IC20, at 0.5 µM); 78.5% (inactive) in experiment [10] (at 0.5 µM); 71.9% in [10] (measured here: combo with BGB at IC20, at 0.5 µM); 79.7% in [10] (measured here: combo with cisplatin at IC20, at 0.5 µM). Moreover, the inhibition in [11] (at 0.5 µM) was 29.7% (inactive); in experiment [11] (measured here: inhibition with BGB combination, at 0.05 µM), -4.8%; in experiment [11] (measured here: inhibition with cisplatin combination, at 0.05 µM), 1.64%; in experiment [12] (at 0.5 µM), -17.1% (inactive); in experiment [12] (setting [22]) it was -12.9%; in experiment [12] (setting [23]) it was -18.4%. Further, the inhibition in experiment [13] (at 0.5 µM) is 44.2% (inactive); in [13] (measured here: BGB combination, at 0.5 µM), 26.6%; in experiment [13] (measured here: BGB combination, at 5 µM), 17.5%; in [13] (measured here: cisplatin combination, at 0.5 µM) it was 47.7%; in experiment [13] (measured here: cisplatin combination, at 5 µM) it was 45.6%; in experiment [14] (BGB combination, concentration series, at 5 µM) it was 48.7%. Further, the inhibition in experiment [14] (at 0.5 µM) is 42.1% (inactive); in experiment [14] (cisplatin combination, concentration series, at 5 µM) it was 59.8%; in experiment [15], -0.43% (inactive); in experiment [15] (measured here: combo with BGB IC20) it was 3.56%; in experiment [15] (measured here: combo with cisplatin IC20), 0.651%; in experiment [16] (at 0.5 µM), -1.53% (inactive). Besides, the inhibition in experiment [16] (cisplatin combination, at 0.5 µM) is 4.81%; in [16] (cisplatin combination, at 5 µM), -0.041%; in experiment [16] (measured here: BGB IC40 combination 0.05 uM, at 0.05 µM), -15.2%; in experiment [16] (single agent, at 5 µM) it was -10.4%; in experiment [17] (at 0.5 µM), -20.8% (inactive); in experiment [17] (cisplatin combo, at 5 µM) it was 14%. Also, the inhibition in [17] (measured here: BGB IC40 combination, at 0.05 µM) was -41.8%; in experiment [17] (setting [22]), -4.37%; in [17] (single agent, at 5 µM) it was -40.1%; in experiment [18] (at 0.5 µM), -1.83% (inactive); in [18] (setting [20]), 13.9%; in [18] (setting [21]) it was -9.68%. For the same compound, the inhibition in experiment [18] (single agent, at 0.05 µM) was 0.207%; in [18] (single agent, at 5 µM), 28.5%.
As to `COc1ccc2cc1Oc1ccc(cc1)C[C@H]1c3c(cc4c(c3Oc3cc5c(cc3OC)CCN(C)[C@@H]5C2)OCO4)CCN1C`, the remaining NAD in experiment [1] was 10 nM (inactive). In addition, in experiment [3], the luciferase signal was 212 AU (inactive).
In the case of `Cc1c(NC(C)C)c(=O)n(-c2ccccc2)n1C`, the remaining NAD in [1] was 10 nM (inactive). In addition, the luciferase signal in experiment [3] was 56 AU (inactive).
